Screening results (PubChem BioAssay)
This is a sample that favours compounds with a hit; in the whole collection about 2.2% have one here.
MEKK2 mut-MEK5 = signal of MEK5 binding to mutant human MEKK2 PB1 domain. bead flow cytometry, Alexa488-MEK5 binding to MEKK2 mutant. percent response, % at 10 µM. 0.35% of 290,000 active. AID 1530; in the data active = percent response above about 24%, passing the limit was not always enough
VLA-4 inh = inhibition in a human VLA-4 binding assay; P13612; VLA-4 expressing cells, ligand binding flow cytometry; inhibition, % (about 7 µM as worked out from the volumes in the protocol); 0.2% of 330,000 active; AID 2557; in the data active = inhibition above about 50%
MEKK3 PB1 HTS = raises or lowers MEK5 binding to the human MEKK3 PB1 domain | bead-based flow cytometry, Alexa488-MEK5 binding to MEKK3; actives lie on both sides; 0 = blocked by unlabeled MEK5, 100 = vehicle | binding response (% of control), % at 10 µM | 1.4% of 290,000 active | AID 1529;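 active = binding response more than 3 SD above or below the average of its plate-row segment, actives on both sides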;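 also: Alexa488 bead fluorescence after subtracting the streptavidin-only scavenger bead signal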
Target sequence (Q99759 whole entry, looked up, the tested form may be a part): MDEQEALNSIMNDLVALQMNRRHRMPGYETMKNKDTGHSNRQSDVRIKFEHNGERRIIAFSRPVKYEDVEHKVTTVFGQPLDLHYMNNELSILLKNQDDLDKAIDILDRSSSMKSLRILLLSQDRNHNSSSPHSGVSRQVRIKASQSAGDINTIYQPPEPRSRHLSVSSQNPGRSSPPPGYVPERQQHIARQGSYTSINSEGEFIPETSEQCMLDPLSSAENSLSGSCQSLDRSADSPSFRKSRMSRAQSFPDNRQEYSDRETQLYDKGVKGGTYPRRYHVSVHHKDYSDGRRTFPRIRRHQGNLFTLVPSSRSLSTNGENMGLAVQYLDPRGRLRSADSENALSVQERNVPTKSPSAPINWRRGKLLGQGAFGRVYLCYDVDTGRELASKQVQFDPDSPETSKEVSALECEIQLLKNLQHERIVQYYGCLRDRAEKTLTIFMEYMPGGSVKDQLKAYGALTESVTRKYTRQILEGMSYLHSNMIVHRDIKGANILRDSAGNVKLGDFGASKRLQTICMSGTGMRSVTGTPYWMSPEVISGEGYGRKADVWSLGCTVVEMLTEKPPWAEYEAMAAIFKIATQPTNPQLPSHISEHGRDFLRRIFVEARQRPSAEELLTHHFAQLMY
MEKK2 WT-MEK5 = raises or lowers MEK5 binding to wildtype human MEKK2 PB1 domain; AID 1531; Q9Y2U5; binding response (% of control), % at 10 µM; bead flow cytometry, Alexa488-MEK5 binding to MEKK2 WT; actives lie on both sides; 1.1% of 290,000 active; in the data active = binding response below about 67% or above about 130%
MEKK2wt confirm = raises or lowers MEK5 binding to wildtype human MEKK2, retest | shares compounds with MEKK3 PB1 HTS | bead flow cytometry, Alexa488-MEK5 binding to MEKK2 WT; actives lie on both sides | binding response (% of control), % at 10 µM | 2.4% of 5,900 active | AID 1892; in the data active = binding response below about 16% or above about 210%; inactive = in between
MEKK2mut-MEK5 = signal of MEK5 binding to mutant human MEKK2, retest; shares compounds with MEKK3 PB1 HTS; bead flow cytometry, Alexa488-MEK5 binding to MEKK2 mutant; percent response, % at 10 µM; 2% of 5,900 active; in the data active = percent response mostly above about 71%, no sharp cut-off; inactive = mostly below about 38%;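 also: higher means compound restores mutant binding toward wildtype level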
MEKK3-MEK5 inh = confirmation of inhibitors of MEK5 binding to human MEKK3; shares compounds with MEKK3 PB1 HTS; bead flow cytometry, Alexa488-MEK5 binding to MEKK3; hits give low values; binding response (% of control), % at 10 µM; 1.8% of 5,900 active;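 active = binding response below 72% of control, or above a set upper limit, though filed actives all read lower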;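 also: 100% = DMSO only wells and 0% = binding blocked by excess unlabeled MEK5; lower values mean stronger disruption of MEK5 binding to MEKK3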
Active calls of the source: *; i = inactive; x = no result shown; [ ] = dose if it differs, or a comment.

SMILES	MEKK2 mut-MEK5	VLA-4 inh	MEKK3 PB1 HTS	MEKK2 WT-MEK5	MEKK2wt confirm	MEKK2mut-MEK5	MEKK3-MEK5 inh
Cc1ccc(-n2cc(CN3CCC(CO)(Cc4ccccc4)CC3)cn2)cc1	-2	3	89	107	x	x	x
Cc1ccccc1NC(=O)Nc1ccc2c(c1)CCC2	-2	9	102	100	x	x	x
Clc1ccc(-c2csc3ncnc(N4CCc5ccccc5C4)c23)cc1	0	7	131*	102	106	-1	97
CSc1nnc(CCNS(=O)(=O)c2ccc(Br)cc2)n1C	2	7	102	104	x	x	x
COc1ccc(N=C2S/C(=C\c3ccc(N4CCOCC4)o3)C(=O)N2CCc2c[nH]c3ccccc23)cc1	99*	i	107	161*	88	-25	91
CC(Sc1nnc(C(C)Oc2ccccc2F)o1)C(=O)NCc1ccc2c(c1)OCO2 (configuration not stated)	x	1	x	x	x	x	x
CN(C#N)c1nc(Cl)nc(Nc2cccc(Cl)c2)n1	4	18	144*	112	102	-1	100
N#CCC(=O)Nc1ccc(C(=O)OCC(=O)Nc2ccc3ccccc3c2)cc1	x	11	x	x	x	x	x
CC[n+]1c(/C=C/N(C)c2ccccc2)oc2ccccc21	-1	i	72*[inhibitor]	99	103	3	103
CCCCC(CC)Cn1c(N)c(C#N)c2nc3ccccc3nc21 (configuration not stated)	54*	-16	118	183*	100	-1	105
OCc1nc2ccccc2n1CC(O)Cn1ccc2ccccc21 (configuration not stated)	16	19	102	110	x	x	x
c1ccc(CSc2nnc3ccc(-c4cccs4)nn23)nc1	197*	5	105	92	98	1	102
CCOc1ccc(CCNc2nc3ccc(C)cc3n3cnnc23)cc1OCC	1	11	101	107	x	x	x
CCN(CC)S(=O)(=O)c1ccc(OC)c(NC(=O)C(C)Oc2ccc3c(C)cc(=O)oc3c2)c1 (configuration not stated)	0	19	145*	107	103	3	105
COC(=O)c1[nH]c2ccccc2c1Sc1ccccc1	10	-15	110	104	x	x	x
C=CCN(Cc1cccs1)C(=O)CN1CCN(S(=O)(=O)c2ccc3c(c2)OCCCO3)CC1	x	-9	x	x	x	x	x
O=C(C[n+]1ccc(CCSc2ccc(F)cc2)cc1)c1ccccc1	249*	6	93	61*	149	27	101
CC(=O)OCC(=O)C1=CCC2C3CCC4=CC(=O)C=CC4(C)C3(F)C(OC(C)=O)CC12C (configuration not stated)	-2	19	62*[inhibitor]	37*[inhibitor]	103	0	102
CCOC(=O)Cc1c(C)nc2c(-c3ccccc3OC)c(C)nn2c1C	1	-3	94	93	x	x	x
O=C(NCCCN1CCOCC1)C(=O)N/N=C/c1ccccc1	-1	-9	157*	106	98	-4	100
COc1ccc(C)cc1Nc1n[n+](-c2ccccc2)c(-c2c(OC)ccc3ccccc23)s1	x	22	x	x	x	x	x
CCN(C(=O)CSc1nnnn1-c1ccccc1)c1c(N)n(Cc2ccccc2)c(=O)[nH]c1=O	0	12	67*[inhibitor]	99	105	7	108
Cn1c(=O)c2sccc2n2c(CCCC(=O)Nc3ccc(F)cc3F)nnc12	-7	-4	96	93	x	x	x
COc1ccc(C(=O)C2CCCN(C(=O)Cn3nc(C)cc3C)C2)cc1F (configuration not stated)	-18	1	84	87	x	x	x
CCC(=O)N(C)CCc1cc2c(c(OC)c1/C=N/Nc1ccc(C(=O)O)cc1)OCO2	30	12	132*	119	107	11	107
SMILES	MEKK2 mut-MEK5	VLA-4 inh	MEKK3 PB1 HTS	MEKK2 WT-MEK5	MEKK2wt confirm	MEKK2mut-MEK5	MEKK3-MEK5 inh
O=C(c1ccc(Cl)cc1)c1cc([N+](=O)[O-])ccc1N1CCOCC1	-7	15	79	81	x	x	x
CCN(CC(=O)N1CCCC1)S(=O)(=O)c1ccc2ccccc2c1	8	4	108	109	x	x	x
COc1ccc(C(=O)Cn2nc(CNc3ccc(Br)cc3)[n+]3c2CCCCC3)cc1	5	-9	103	150*	148	20	107
COc1ccc(OC)c(NC(=O)COC(=O)CCCN=C2NS(=O)(=O)c3ccccc32)c1	x	0	x	x	x	x	x
Cc1ccc2oc(=O)n(CCCOc3ccccc3)c2c1	4	13	125*	121	102	9	102
COC(=O)CCC(=O)OC1(C)C(=O)C2=CN(CCc3c[nH]c4ccccc34)C(c3ccc(OC)cc3)=CC2=C(Br)C1=O (configuration not stated)	-3	-28	84	88	x	x	x
COc1ccc(-c2csc(N(CCCN(C)C)C(=O)c3ccc(C)cc3)n2)cc1	10	7	99	127	x	x	x
CS(=O)(=O)Nc1cccc(C(=O)OCCCOc2ccc(F)cc2)c1	-8	12	64*[inhibitor]	31*[inhibitor]	99	-3	103
COc1ccc2nc(C)cc(C(=O)O)c2c1	7	11	106	105	x	x	x
O=C1c2cccc3c(N4CCCCC4)ccc(c23)C(=O)N1c1ccccn1	-2	-8	96	94	x	x	x
Cc1nc(C)c(C(=O)NNS(=O)(=O)c2ccccc2)s1	0	12	140*	107	100	0	103
CN(C)S(=O)(=O)N(CC(=O)Nc1ccc(S(=O)(=O)N2CCCC2)cc1)c1ccccc1	2	-3	102	101	x	x	x
COc1ccc(OC)c(/C=N/NC(=O)CCc2n[nH]c(=O)[nH]c2=O)c1	-1	-17	120	113	x	x	x
Cc1cc(C)c(NC(=O)C2=COCCO2)c(C)c1	x	24	x	x	x	x	x
CCOC(=O)C1CCN(S(=O)(=O)c2ccc(C)c(C)c2)CC1	-13	6	100	89	x	x	x
Cc1ccc(N=C(N(C)C)P(=O)(N(C)C)N(C)C)c(C)c1	-3	2	72*[inhibitor]	77	102	11	103
COc1ccc(C(=O)N2CCc3ccccc32)cc1	5	4	122*	100	99	-6	98
Cc1ccc(C(=O)Nc2ccc(Cl)cn2)cc1	1	9	99	97	x	x	x
Cc1ccc(C)c(C(=O)COC(=O)C2CCN(c3ccc(C(F)(F)F)cn3)CC2)c1	x	32	x	x	x	x	x
O=S(=O)(Nc1ccncc1Cl)c1ccc2ccccc2c1	-7	14	98	87	x	x	x
